According to publication PMC7862700, “An all-to-all approach to the identification of sequence-specific readers for epigenetic DNA modifications on cytosine”:

Experiments:
Test in all cases: DAPPL (digital affinity profiling via proximity ligation, sequencing); 10 mM Tris-HCl pH 7.5, 50 mM NaCl, 1 mM DTT, 4% glycerol, room temperature, 30 min; GST-TFs on glutathione beads, 16-mer random dsDNA library, 0.1% formaldehyde crosslink after washing; high values mean tight binding
FEV = molecular target: T1, FEV (Homo sapiens, UniProt Q99581 1-238); settings: protein: recombinant; tags: N-terminal GST; dsDNA, one strand shown
T1 sequence: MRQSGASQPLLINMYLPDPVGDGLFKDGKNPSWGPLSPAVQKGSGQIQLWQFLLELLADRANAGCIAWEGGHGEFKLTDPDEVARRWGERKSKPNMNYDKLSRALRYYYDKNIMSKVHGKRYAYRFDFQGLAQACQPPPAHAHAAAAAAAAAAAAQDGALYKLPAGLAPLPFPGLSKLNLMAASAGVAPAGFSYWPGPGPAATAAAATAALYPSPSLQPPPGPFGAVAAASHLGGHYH
In short: (§1)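 The binding signal reported is, for every hexamer, its read frequency for a factor over its read frequency for the tag-only sample. Reads came from pools of yeast-expressed, GST-fused human transcription factors on glutathione beads, barcoded with DNA and mixed with that sample, which were incubated with 200 nmole of a random double-stranded 16-mer DNA library in Tris/NaCl/DTT/glycerol buffer at room temperature for 30 min. After washing, the pools were crosslinked with 0.1% formaldehyde, proximity-ligated with BsaI/T4 ligase for 1 h at 37 °C, PCR-amplified and sequenced on an Illumina NextSeq500.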

ETV5 = ETV5 (Homo sapiens, UniProt P41161 1-510); settings: protein: recombinant; tags: N-terminal GST; dsDNA, one strand shown
In short: as §1

HSF1 = HSF1 (Homo sapiens, UniProt Q00613 1-529); settings: protein: recombinant; tags: N-terminal GST; chain copies: 3; dsDNA, one strand shown
In short: as §1

SPIC = molecular target: T2, SPIC (Homo sapiens, UniProt Q8N5J4 1-248); settings: protein: recombinant; tags: N-terminal GST; dsDNA, one strand shown
T2 sequence: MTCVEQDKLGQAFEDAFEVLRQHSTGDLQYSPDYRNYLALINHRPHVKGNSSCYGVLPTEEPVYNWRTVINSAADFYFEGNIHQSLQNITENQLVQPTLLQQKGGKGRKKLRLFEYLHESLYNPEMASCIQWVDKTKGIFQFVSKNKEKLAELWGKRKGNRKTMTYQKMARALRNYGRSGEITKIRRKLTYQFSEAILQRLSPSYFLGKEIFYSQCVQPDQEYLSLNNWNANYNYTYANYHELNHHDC
In short: as §1

ELF4 = ELF4 (Homo sapiens, UniProt Q99607 1-663); settings: protein: recombinant; tags: N-terminal GST; dsDNA, one strand shown
In short: as §1

ELK4 = molecular target: T3, ELK4 (Homo sapiens, UniProt P28324-2 1-405); settings: protein: recombinant; tags: N-terminal GST; dsDNA, one strand shown
T3 sequence: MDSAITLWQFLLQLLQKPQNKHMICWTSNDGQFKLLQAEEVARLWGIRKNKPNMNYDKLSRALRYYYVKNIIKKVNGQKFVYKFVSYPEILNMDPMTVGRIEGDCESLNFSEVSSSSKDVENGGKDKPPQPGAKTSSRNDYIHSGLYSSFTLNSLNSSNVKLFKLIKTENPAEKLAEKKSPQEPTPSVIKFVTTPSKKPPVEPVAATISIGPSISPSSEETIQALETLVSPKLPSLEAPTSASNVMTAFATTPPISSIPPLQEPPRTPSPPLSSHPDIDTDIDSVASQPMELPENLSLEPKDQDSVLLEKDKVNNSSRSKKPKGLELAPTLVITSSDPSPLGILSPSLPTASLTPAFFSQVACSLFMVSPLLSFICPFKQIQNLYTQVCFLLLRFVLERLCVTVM
In short: as §1

ETV2 = molecular target: T4, ETV2 (Homo sapiens, UniProt O00321 1-342); settings: protein: recombinant; tags: N-terminal GST; dsDNA, one strand shown
T4 sequence: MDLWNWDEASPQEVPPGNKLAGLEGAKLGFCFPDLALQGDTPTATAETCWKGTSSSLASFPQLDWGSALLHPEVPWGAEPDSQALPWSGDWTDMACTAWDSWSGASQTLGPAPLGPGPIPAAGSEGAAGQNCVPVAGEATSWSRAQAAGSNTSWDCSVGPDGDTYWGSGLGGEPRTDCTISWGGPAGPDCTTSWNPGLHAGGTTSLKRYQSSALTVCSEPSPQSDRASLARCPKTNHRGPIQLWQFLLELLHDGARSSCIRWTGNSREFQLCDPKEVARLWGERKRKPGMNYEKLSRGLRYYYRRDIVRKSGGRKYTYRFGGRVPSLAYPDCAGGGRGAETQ
In short: as §1

ELF3 = molecular target: T5, ELF3 (Homo sapiens, UniProt P78545 1-371); settings: protein: recombinant; tags: N-terminal GST; dsDNA, one strand shown
T5 sequence: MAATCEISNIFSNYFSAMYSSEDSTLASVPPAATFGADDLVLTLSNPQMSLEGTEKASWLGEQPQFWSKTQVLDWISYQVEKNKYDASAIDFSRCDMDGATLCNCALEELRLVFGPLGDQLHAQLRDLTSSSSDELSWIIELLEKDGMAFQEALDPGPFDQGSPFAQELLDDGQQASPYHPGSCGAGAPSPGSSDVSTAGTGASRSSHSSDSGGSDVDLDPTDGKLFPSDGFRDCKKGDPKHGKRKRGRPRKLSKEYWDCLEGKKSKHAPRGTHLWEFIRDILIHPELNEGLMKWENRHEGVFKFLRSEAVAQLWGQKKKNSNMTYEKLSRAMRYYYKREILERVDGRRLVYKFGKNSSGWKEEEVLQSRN
In short: as §1

CRX = CRX (Homo sapiens, UniProt O43186 1-299); settings: protein: recombinant; tags: N-terminal GST; dsDNA, one strand shown
In short: as §1

ETV1 = ETV1 (Homo sapiens, UniProt P50549 1-477); settings: protein: recombinant; tags: N-terminal GST; dsDNA, one strand shown
In short: as §1

ERF = molecular target: T6, ERF (Homo sapiens, UniProt P50548 1-548); settings: protein: recombinant; tags: N-terminal GST; dsDNA, one strand shown
T6 sequence: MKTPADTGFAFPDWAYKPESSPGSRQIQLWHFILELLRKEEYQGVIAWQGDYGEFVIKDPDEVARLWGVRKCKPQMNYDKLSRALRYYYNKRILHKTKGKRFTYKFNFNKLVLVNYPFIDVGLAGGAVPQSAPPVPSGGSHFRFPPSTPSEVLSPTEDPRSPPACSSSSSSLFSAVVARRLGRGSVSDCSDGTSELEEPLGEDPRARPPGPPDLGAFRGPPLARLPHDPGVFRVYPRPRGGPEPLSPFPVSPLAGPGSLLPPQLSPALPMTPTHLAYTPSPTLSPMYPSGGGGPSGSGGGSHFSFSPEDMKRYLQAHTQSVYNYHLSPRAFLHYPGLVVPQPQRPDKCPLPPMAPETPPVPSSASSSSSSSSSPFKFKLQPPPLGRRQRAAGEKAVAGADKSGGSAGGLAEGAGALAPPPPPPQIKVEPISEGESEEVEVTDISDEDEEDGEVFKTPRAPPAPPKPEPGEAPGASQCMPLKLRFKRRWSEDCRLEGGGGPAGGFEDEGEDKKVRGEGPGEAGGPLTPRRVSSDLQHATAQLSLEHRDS
In short: as §1

ETV3L = molecular target: T7, ETV3L (Homo sapiens, UniProt Q6ZN32 1-361); settings: protein: recombinant; tags: N-terminal GST; dsDNA, one strand shown
T7 sequence: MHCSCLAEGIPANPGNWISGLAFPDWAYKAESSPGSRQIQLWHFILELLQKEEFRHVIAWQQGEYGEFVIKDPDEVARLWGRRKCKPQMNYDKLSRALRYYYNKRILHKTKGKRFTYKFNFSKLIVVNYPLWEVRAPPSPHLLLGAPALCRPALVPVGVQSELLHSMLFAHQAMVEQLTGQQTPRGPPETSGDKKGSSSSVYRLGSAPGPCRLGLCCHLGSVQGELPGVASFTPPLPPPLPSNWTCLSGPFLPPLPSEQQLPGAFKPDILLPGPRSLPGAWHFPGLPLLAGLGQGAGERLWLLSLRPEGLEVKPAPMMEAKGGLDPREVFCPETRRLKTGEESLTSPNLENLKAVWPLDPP
In short: as §1

ETS2 = molecular target: T8, ETS2 (Homo sapiens, UniProt P15036 1-469); settings: protein: recombinant; tags: N-terminal GST; dsDNA, one strand shown
T8 sequence: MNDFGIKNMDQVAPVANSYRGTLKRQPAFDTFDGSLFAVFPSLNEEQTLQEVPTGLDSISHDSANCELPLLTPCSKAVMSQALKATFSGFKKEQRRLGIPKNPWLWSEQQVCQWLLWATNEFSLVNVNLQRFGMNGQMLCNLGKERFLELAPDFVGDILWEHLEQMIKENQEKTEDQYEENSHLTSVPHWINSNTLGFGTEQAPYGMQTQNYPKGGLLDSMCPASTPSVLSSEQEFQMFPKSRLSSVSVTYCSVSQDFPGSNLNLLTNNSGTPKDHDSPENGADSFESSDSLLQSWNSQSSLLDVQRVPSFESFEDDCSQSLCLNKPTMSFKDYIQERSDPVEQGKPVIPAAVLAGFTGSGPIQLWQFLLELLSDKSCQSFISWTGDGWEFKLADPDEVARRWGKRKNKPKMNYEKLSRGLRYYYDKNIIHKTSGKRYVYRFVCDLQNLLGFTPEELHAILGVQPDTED
In short: as §1

SPDEF = molecular target: T9, SPDEF (Homo sapiens, UniProt O95238 1-335); settings: protein: recombinant; tags: N-terminal GST; dsDNA, one strand shown
T9 sequence: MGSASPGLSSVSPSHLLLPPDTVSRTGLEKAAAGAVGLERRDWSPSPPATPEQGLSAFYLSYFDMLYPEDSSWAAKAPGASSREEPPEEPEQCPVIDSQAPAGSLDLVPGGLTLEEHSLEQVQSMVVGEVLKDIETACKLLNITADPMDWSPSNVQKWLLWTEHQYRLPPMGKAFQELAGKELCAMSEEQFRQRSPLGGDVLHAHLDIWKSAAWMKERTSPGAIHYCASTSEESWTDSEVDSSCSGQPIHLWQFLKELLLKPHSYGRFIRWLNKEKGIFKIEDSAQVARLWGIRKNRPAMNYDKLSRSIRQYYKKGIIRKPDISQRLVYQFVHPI
In short: as §1

ETV7 = molecular target: T10, ETV7 (Homo sapiens, UniProt Q9Y603 1-341); settings: protein: recombinant; tags: N-terminal GST; dsDNA, one strand shown
T10 sequence: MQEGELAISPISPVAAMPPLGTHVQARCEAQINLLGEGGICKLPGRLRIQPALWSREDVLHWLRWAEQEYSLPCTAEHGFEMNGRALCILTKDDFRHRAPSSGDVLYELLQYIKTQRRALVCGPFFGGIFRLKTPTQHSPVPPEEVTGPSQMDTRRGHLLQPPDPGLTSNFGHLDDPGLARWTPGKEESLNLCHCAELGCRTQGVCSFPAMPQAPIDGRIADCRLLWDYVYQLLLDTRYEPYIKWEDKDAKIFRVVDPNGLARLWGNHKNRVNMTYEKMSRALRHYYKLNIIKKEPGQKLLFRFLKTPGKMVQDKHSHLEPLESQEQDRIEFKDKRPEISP
In short: as §1

ELF5 = molecular target: T11, ELF5 (Homo sapiens, UniProt Q9UKW6-2 1-255); settings: protein: recombinant; tags: N-terminal GST; dsDNA, one strand shown
T11 sequence: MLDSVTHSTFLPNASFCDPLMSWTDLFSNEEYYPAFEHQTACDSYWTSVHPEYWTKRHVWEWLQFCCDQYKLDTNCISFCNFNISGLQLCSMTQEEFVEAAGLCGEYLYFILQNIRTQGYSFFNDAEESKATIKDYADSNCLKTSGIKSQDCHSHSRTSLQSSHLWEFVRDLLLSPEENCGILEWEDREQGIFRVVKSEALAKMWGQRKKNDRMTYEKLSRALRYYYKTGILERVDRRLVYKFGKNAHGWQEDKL
In short: as §1

ETV3 = molecular target: T12, ETV3 (Homo sapiens, UniProt P41162-2 1-143); settings: protein: recombinant; tags: N-terminal GST; dsDNA, one strand shown
T12 sequence: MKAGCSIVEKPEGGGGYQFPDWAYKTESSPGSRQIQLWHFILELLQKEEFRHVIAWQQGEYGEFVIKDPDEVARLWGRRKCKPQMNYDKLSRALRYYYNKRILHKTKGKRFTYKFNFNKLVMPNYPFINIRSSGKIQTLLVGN
In short: as §1

ETV6 = ETV6 (Homo sapiens, UniProt P41212 1-452); settings: protein: recombinant; tags: N-terminal GST; dsDNA, one strand shown
In short: as §1

ETV6, sequence (P41212 whole entry): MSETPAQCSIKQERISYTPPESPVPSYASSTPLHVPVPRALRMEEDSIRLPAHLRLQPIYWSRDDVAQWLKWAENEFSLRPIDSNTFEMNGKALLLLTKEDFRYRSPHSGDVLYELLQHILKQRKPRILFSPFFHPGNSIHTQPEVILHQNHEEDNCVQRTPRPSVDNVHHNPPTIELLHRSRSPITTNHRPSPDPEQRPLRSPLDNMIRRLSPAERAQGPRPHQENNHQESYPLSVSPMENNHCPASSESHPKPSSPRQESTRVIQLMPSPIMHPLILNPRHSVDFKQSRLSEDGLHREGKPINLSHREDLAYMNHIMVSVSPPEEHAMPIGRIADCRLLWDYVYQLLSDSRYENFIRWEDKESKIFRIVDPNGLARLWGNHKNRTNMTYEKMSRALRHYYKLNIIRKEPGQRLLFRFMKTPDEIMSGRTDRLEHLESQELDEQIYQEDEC
HSF1, sequence (Q00613 whole entry): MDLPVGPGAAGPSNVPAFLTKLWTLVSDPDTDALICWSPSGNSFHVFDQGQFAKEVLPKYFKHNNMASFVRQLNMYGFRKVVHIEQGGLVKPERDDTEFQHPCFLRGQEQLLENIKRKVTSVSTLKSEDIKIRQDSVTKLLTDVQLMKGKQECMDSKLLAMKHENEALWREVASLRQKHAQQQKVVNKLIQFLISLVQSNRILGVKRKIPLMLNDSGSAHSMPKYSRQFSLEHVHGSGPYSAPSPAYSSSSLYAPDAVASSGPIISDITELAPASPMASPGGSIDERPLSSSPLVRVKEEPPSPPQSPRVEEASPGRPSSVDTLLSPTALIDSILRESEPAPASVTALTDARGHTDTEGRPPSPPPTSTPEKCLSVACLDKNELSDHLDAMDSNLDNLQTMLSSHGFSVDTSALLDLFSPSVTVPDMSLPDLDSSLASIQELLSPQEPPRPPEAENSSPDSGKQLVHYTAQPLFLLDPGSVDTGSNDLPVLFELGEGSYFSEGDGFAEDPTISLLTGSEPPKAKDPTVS
ETV1, sequence (P50549 whole entry): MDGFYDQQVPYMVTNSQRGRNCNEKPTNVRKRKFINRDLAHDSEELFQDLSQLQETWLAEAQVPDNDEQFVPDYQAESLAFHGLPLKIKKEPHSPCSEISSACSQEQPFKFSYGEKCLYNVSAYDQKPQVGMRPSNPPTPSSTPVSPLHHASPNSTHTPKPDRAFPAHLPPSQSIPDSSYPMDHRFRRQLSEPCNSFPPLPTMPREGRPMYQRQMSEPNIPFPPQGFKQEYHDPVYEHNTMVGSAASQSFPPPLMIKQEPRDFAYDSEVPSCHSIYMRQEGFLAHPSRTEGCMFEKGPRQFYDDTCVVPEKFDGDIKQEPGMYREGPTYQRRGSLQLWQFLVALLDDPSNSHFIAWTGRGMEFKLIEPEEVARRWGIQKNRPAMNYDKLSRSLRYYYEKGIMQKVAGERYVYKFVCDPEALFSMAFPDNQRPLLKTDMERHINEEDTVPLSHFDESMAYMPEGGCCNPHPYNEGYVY
ELF4, sequence (Q99607 whole entry): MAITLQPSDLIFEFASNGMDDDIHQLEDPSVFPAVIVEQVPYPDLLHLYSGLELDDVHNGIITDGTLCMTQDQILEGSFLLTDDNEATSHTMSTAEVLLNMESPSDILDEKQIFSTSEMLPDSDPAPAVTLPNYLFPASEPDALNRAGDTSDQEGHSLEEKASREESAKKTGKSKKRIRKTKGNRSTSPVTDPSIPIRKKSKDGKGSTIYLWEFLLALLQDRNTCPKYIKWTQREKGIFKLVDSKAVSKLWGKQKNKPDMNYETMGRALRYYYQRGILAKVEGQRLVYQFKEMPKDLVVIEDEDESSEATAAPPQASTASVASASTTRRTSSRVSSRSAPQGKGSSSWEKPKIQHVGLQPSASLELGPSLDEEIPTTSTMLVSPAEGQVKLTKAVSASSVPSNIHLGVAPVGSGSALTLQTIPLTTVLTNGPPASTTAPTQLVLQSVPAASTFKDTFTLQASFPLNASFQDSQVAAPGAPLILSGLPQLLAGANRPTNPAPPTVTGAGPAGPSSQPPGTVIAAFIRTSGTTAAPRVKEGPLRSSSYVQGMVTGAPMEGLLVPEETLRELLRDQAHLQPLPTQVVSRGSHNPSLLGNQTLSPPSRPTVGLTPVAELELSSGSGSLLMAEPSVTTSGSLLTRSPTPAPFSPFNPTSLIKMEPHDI
CRX, sequence (O43186 whole entry): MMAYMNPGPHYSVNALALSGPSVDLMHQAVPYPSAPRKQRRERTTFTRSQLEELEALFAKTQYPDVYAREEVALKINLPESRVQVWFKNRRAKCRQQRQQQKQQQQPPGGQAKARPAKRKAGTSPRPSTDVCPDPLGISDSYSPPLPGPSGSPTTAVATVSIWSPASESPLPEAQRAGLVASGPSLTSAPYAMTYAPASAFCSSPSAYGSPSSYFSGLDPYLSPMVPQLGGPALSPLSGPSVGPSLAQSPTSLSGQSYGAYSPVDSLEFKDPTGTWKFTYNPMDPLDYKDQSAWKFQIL
ETV5, sequence (P41161 whole entry): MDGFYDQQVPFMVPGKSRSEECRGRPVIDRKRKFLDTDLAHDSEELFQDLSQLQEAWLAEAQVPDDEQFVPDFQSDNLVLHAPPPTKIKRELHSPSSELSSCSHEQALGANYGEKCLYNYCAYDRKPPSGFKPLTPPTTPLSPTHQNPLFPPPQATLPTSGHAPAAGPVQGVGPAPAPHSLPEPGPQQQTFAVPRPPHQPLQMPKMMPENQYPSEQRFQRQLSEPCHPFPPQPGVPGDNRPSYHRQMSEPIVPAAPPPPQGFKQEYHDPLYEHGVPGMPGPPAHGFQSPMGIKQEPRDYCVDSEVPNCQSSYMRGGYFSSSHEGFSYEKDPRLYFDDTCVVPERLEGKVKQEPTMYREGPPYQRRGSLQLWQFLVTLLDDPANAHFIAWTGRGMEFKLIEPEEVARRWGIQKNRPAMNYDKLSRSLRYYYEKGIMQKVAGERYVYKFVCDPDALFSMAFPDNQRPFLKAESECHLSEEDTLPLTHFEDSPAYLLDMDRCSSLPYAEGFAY

How did the binding signal (FEV) turn out when TCATTT was run?
Its binding signal is 1.38 fold enrichment (6-mer frequency, TF over GST control).

What about the binding signal (ETV5) of the same sequence?
The binding signal was 1.4 fold enrichment (6-mer frequency, TF over GST control).

What about the binding signal (HSF1) of the same sequence?
The binding signal was 1.14 fold enrichment (6-mer frequency, TF over GST control).

And the binding signal (SPIC)?
Its binding signal is 1.41 fold enrichment (6-mer frequency, TF over GST control).

And the binding signal (ELF4)?
The binding signal was 1.34 fold enrichment (6-mer frequency, TF over GST control).

What about the binding signal (ELK4) of the same sequence?
The binding signal was 1.37 fold enrichment (6-mer frequency, TF over GST control).

And the binding signal (ETV2)?
Its binding signal is 1.5 fold enrichment (6-mer frequency, TF over GST control).

And the binding signal (ELF3)?
Its binding signal is 1.24 fold enrichment (6-mer frequency, TF over GST control).

What about the binding signal (CRX) of the same sequence?
Its binding signal is 1.16 fold enrichment (6-mer frequency, TF over GST control).

And the binding signal (ETV1)?
The binding signal was 1.41 fold enrichment (6-mer frequency, TF over GST control).

And the binding signal (ERF)?
The binding signal was 1.37 fold enrichment (6-mer frequency, TF over GST control).

And the binding signal (ETV3L)?
The binding signal was 1.47 fold enrichment (6-mer frequency, TF over GST control).

What about the binding signal (ETS2) of the same sequence?
Its binding signal is 1.41 fold enrichment (6-mer frequency, TF over GST control).

And the binding signal (SPDEF)?
The binding signal was 1.22 fold enrichment (6-mer frequency, TF over GST control).

And the binding signal (ETV7)?
The binding signal was 1.37 fold enrichment (6-mer frequency, TF over GST control).

What about the binding signal (ELF5) of the same sequence?
The binding signal was 1.32 fold enrichment (6-mer frequency, TF over GST control).

What about the binding signal (ETV3) of the same sequence?
The binding signal was 1.3 fold enrichment (6-mer frequency, TF over GST control).

What about the binding signal (ETV6) of the same sequence?
Its binding signal is 1.35 fold enrichment (6-mer frequency, TF over GST control).
